# Measured values as given in PMC5540273 (PLoS ONE, 2017).
# Columns and labels:
# GRK3 = system: T1, GRK3
# T1 construct: gene ADRBK2
# ERK2 = system: T2, ERK2
# T2 construct: gene MAPK1
# ERK3 = system: T3, ERK3
# T3 construct: gene MAPK6
# ERK4 = system: T4, ERK4
# T4 construct: gene MAPK4
# HASPIN = system: T5, HASPIN
# T5 construct: gene GSG2
# IKK-beta = system: T6, IKK-beta
# T6 construct: gene IKBKB
# IKK-epsilon = system: T7, IKK-epsilon
# T7 construct: gene IKBKE
# 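Note: kd values determined as follow-up on hits from a single-replicate KINOMEscan panel screen.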
structure (smiles),measurement,setting,value
CS(=O)(=O)CCNCc1nc(-c2ccc3ncnc(Nc4ccc5c(cnn5Cc5ccccc5)c4)c3c2)cs1.Cl.Cl [GW569716],Kd,ERBB3,0.069 µM
same,Kd,ERBB4,0.0082 µM
CS(=O)(=O)CCNCc1nc(-c2ccc3ncnc(Nc4ccc(OCc5ccccc5)c(Cl)c4)c3c2)cs1.Cl [GW582764],Kd,ERBB4,0.069 µM
same,Kd,GRK3,> 10 µM
Cc1ccc(-c2nc(Nc3ccncc3)c3ccccc3n2)s1 [GSK189015],Kd,ERK2,> 10 µM
CCn1c(-c2c(N)noc2C)nc2cnccc21 [SB-737856],Kd,ERK3,> 10 µM
CC(=O)c1c(C)c2cnc(Nc3ccc(N4CCNCC4)cn3)nc2n(C2CCCC2)c1=O,Kd,ERK3,> 10 µM
Cc1nccc(-c2c(-c3ccc(F)cc3)ncn2CCCN2CCOCC2)n1.Cl [SB-282975],Kd,ERK4,> 10 µM
Cc1c(Cn2c3ccccc3n3c(=O)cc(N4CCOCC4)nc23)cccc1C(F)(F)F [GSK2306394],Kd,ERK4,> 10 µM
Cn1cnc2c(N)ncnc21 [SKF-97623],Kd,FLT3-autoinhibited,> 10 µM
O=C(Nc1n[nH]c2nc(-c3cccs3)c(Br)cc12)C1CC1 [SB-735297],Kd,FLT3,0.15 µM
CS(=O)(=O)Cc1ccc(Nc2nccc(-c3c(-c4cccc(NC(=O)C5CCCCC5)c4)nn4ncccc34)n2)cc1 [GSK350559],Kd,FLT3,0.074 µM
Cn1cncc1C(=O)NC1CCN(c2ccnc(Nc3ccc(F)cc3)n2)C1 (centres unmarked) [GSK1379717],Kd,FLT4,> 10 µM
CNc1nc(-c2ccc3c(N)n[nH]c3c2)cc(N2C[C@@H](C(=O)Nc3ccccc3)CC[C@H]2C)n1 [GSK2298859],Kd,GRK1,> 10 µM
COC(=O)C(Cc1ccccc1)NC(=O)NC1CCN(c2ccnc(Nc3ccc(F)cc3)n2)C1 (centres unmarked) [GSK1379714],Kd,GRK1,> 10 µM
CC(C)c1cc(-c2ccc3c(N)n[nH]c3c2)nc(N)n1 [GSK2250882],Kd,HASPIN,0.2 µM
COc1cccc(NC(=O)Nc2ccc(C)c(-c3ccc(C(=O)Nc4ccncc4)cc3)c2)c1 [GSK1398474],Kd,IKK-beta,> 10 µM
FC(F)(F)c1ccccc1-c1cc(-c2c[nH]nc2-c2ccccn2)ccn1 [GW679396],Kd,IKK-epsilon,> 10 µM
COc1ccc(Nc2nccc(N3CCC(NC(=O)C(C)c4ccc(Cl)cc4)CC3)n2)cc1 (centres unmarked) [GSK1379812],Kd,IKK-epsilon,> 10 µM
Cl.Cl.Cl.N#Cc1ccc(CCNc2nccc(-c3cccc(CN4CCNCC4)c3)n2)cc1 [GSK2137462],Kd,INSR,> 10 µM
